Potency and activity change, negative = cytotoxicity data for 24 compounds are collected here from PubChem BioAssay (NCATS).

Records with an inconclusive call do not appear. A number with no mark means an inactive call. Activity calls are given as the source filed them. The call rests on the fitted dose curve; in most records, active means well fitted cell-killing curve with a large enough effect; inconclusive means small, poorly fitted or top-dose-only effect, or effect the other way; inactive means flat fitted curve, though single readings scatter.

Assay in all cases: Primary qHTS to identify gynecologic anti-cancer compounds using libraries of approved drugs and bioactive compounds (AID 1345084); further: nearly all actives have a fitted effect of over 55% in size
Details in all cases: Gynecologic cancer cell panel viability, ATPlite luminescence, 48 h; series mostly up to 57.5 µM
(Quantitative high-throughput screening tests each substance at several concentrations.)

One assay relates to PA-1. The essentials: (§1)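 Cells, 1,000 per well, were allowed to settle for 16 h at 37 C before compound addition. Five concentrations were tested for 48 h, and viability was read by ATPlite luminescence after 15 min at room temperature.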
For a further assay, the system named is SKOV3. A digest of the protocol:
as §1

For a further assay, the system named is Tov-21-G. The essentials:
as §1

The subject of the next assay is Tov112D. A digest of the protocol:
as §1
On the % scale 0 is the no-effect control and ±100 the full control effect; potency means the concentration at half of the fitted maximal effect.

Consider `O=C(O)c1ccnc2cc(C(OCC3CCC(F)(F)CC3)c3ccccc3Cl)[nH]c12` (stereo unspecified), for which the Potency result in the assay with PA-1, in the assay on SKOV3, with Tov-21-G and in the assay on Tov112D was “inactive” throughout.

As to `COC(=O)C1=CO[C@@H](O[C@@H]2O[C@H](CO)[C@@H](O)[C@H](O)[C@H]2O)[C@@H]2[C@@H](C(=O)O)CC[C@H]12`, the Potency entry in the assay with PA-1, in the assay on SKOV3, in the assay on Tov-21-G and with Tov112D was “inactive” in each case.

On to `CC1=CC(=O)CC(C)(C)C1CO[C@@H]1O[C@H](CO)[C@@H](O)[C@H](O)[C@H]1O` (stereo partly specified), for which the Potency result in the assay with PA-1, in the assay on SKOV3, in the assay on Tov-21-G and in the assay with Tov112D was “inactive” throughout.

Consider `C=C1CC/C=C(/C(=O)O)CCC2C1CC2(C)C` (stereo unspecified), for which the Potency entry in the assay on PA-1, in the assay with SKOV3, in the assay on Tov-21-G and with Tov112D was “inactive” in each case.

Regarding `C[C@]1(OC(=O)/C=C\c2ccc(O)cc2)C[C@@H](O)[C@]2(O)C=CO[C@@H](O[C@@H]3O[C@H](CO)[C@@H](O)[C@H](O)[C@H]3O)C12` (stereo partly specified), the Potency entry in the assay with PA-1, with SKOV3, in the assay on Tov-21-G and in the assay with Tov112D was “inactive” in each case.

Consider `CC1(C)C[C@H](O)C[C@@]2(C)[C@H]1[C@H](O)C=C1COC(=O)[C@@]12O`, for which the Potency result in the assay on PA-1, with SKOV3, with Tov-21-G and with Tov112D was “inactive” in each case.

For `C=CC1(C)CC=C2C(CCC3C(C)(C(=O)O)CCCC23C)C1` (stereo unspecified), the Potency entry in the assay with PA-1, in the assay on SKOV3, in the assay on Tov-21-G and in the assay on Tov112D was “inactive” throughout.

`CC1(C)CCC2(C(=O)O)CCC3(C)C(=CCC4C5(C)CCC(O)C(C)(CO)C5C(O)CC43C)C2C1` (stereo unspecified): the Potency result in the assay on PA-1, in the assay with SKOV3, with Tov-21-G and with Tov112D was “inactive” throughout.

As for `CC1=CCC2C(C)(C)CCCC2(C)C1CC12OC1C(O)C(CO)=CC2O` (stereo unspecified), the Potency result with PA-1, in the assay on SKOV3, in the assay with Tov-21-G and in the assay with Tov112D was “inactive” throughout.

For `Cc1occc(=O)c1O[C@@H]1O[C@H](CO)[C@@H](O)[C@H](O)[C@H]1O`, the Potency entry in the assay on PA-1, with SKOV3, in the assay on Tov-21-G and in the assay with Tov112D was “inactive” each time.

Take `CC1(O)CC(O)C2C(C(=O)O)=COC(OC3OC(CO)C(O)C(O)C3OC(=O)/C=C/c3ccc(O)cc3)C21` (stereo unspecified): the Potency result in the assay with PA-1, with SKOV3, in the assay with Tov-21-G and in the assay with Tov112D was “inactive” throughout.

In the case of `CC1CC(=O)[C@]2(O)C(C(=O)OCCc3ccc(O)c(O)c3)=CO[C@@H](O[C@@H]3O[C@H](CO)[C@@H](O)[C@H](O)[C@H]3O)[C@H]12` (stereo partly specified), the Potency result in the assay with PA-1, with SKOV3, in the assay on Tov-21-G and in the assay with Tov112D was “inactive” each time.

As to `C=C1CC23CC1CCC2C12OC(=O)C(C)(C(O)CC1O)C2C3C(=O)O` (stereo unspecified), the Potency entry with PA-1, in the assay on SKOV3, in the assay on Tov-21-G and with Tov112D was “inactive” each time.

Turning to `CC1(C)[C@@H]2CC=C(CO[C@@H]3O[C@H](CO[C@@H]4OC[C@H](O)[C@H](O)[C@H]4O)[C@@H](O)[C@H](O)[C@H]3O)[C@H]1C2`, the Potency entry with PA-1, in the assay on SKOV3, in the assay with Tov-21-G and in the assay on Tov112D was “inactive” in each case.

With `C/C(=C\CC/C(C)=C/CC[C@]1(C)CCc2cc(O)cc(C)c2O1)CC/C=C(\C)C(=O)O`, the Potency result in the assay with PA-1, with SKOV3, in the assay on Tov-21-G and in the assay on Tov112D was “inactive” throughout.

Consider `COC1OC(OC)C(O)(CCC2(C)C(C)CCC3(C)C2CC(O)C(O)C32CO2)C1O` (stereo unspecified), for which the Potency entry in the assay with PA-1, in the assay with SKOV3, in the assay with Tov-21-G and in the assay on Tov112D was “inactive” in each case.

For the compound `CC1=C[C@H]2[C@@H](CC1=O)[C@H](C)C[C@H](O)[C@H]2C(C)C`, the Potency entry in the assay on PA-1, with SKOV3, with Tov-21-G and in the assay on Tov112D was “inactive” each time.

`CC1CC=C2C1CC1(O)C(=O)CC2(C)C1(C)CO` (stereo unspecified): the Potency entry in the assay with PA-1, in the assay on SKOV3, with Tov-21-G and with Tov112D was “inactive” in each case.

Regarding `C[C@@H]1O[C@@H](O[C@H]2[C@@H]3C=CO[C@@H](O[C@@H]4O[C@H](CO)[C@@H](O)[C@H](O)[C@H]4O)[C@@H]3[C@@]3(CO)O[C@@H]23)[C@H](O)[C@H](O)[C@H]1OC(=O)/C=C/c1ccc(O)cc1`, the Potency entry with PA-1, with SKOV3, in the assay with Tov-21-G and with Tov112D was “inactive” in each case.

Take `CC(C)=CCC/C(C)=C/CO[C@@H]1O[C@H](CO[C@@H]2OC[C@](O)(CO)[C@H]2O)[C@@H](O)[C@H](O)[C@H]1O`: the Potency result in the assay with PA-1, in the assay with SKOV3, in the assay with Tov-21-G and with Tov112D was “inactive” throughout.

On to `CCN=C1N[C@@H]2[C@@H](O)[C@H](O)[C@@H](CO)O[C@@H]2S1`, for which the Potency result in the assay on PA-1, in the assay with SKOV3, with Tov-21-G and in the assay with Tov112D was “inactive” each time.

Turning to `CC(C)=CCc1cc(O[C@@H]2O[C@H](CO[C@@H]3OC[C@](O)(CO)[C@H]3O)[C@@H](O)[C@H](O)[C@H]2O)ccc1O`, the Potency result with PA-1, in the assay with SKOV3, in the assay with Tov-21-G and in the assay with Tov112D was “inactive” in each case.

As for `C/C1=C\CC[C@]2(C)O[C@H]2C(=O)c2c(C)coc2C1`, the Potency is 10 µM (active) in the assay with PA-1, 7.94 µM (active) with SKOV3, 8.91 µM (active) with Tov-21-G and 4.47 µM (active) in the assay with Tov112D.

`C=CC(C)(O)CC/C=C(\C)C(=O)O[C@@H]1[C@@H](O)[C@H](OC(C)(C=C)CC/C=C(\C)C(=O)O[C@@H]2O[C@H](CO)[C@@H](O)[C@H](O)[C@H]2O)O[C@H](CO)[C@H]1OC(=O)/C(C)=C/CCC(C)(O)C=C` (stereo partly specified): the activity change, negative = cytotoxicity with PA-1 was 3.07% [at 11.6 µM]; in the assay on SKOV3, -0.696% [at 11.6 µM]; in the assay on Tov-21-G it was 0.188% [at 11.6 µM]; in the assay with Tov112D, -0.614% [at 11.6 µM].
